Screening results: PubChem, University of Kansas High Throughput Screening Laboratory
Rows were chosen to be rich in hits. Some 3.6% of all compounds tested hit in one or more screens of this group.
Pf apPOL block: Pf-apPOL DNA polymerase inhibition; Recombinant Pf-apPOL, molecular beacon fluorescence, 1.5 h; inhibition, % at 10 µM; 210,000 tested, 0.25% active
mHTT CaM bind: inhibitors of human mutant huntingtin-calmodulin interaction. P42858. AlphaScreen His-mHTT/GST-CaM binding, luminescence. inhibition, % at 15 µM. 190,000 tested, 3.6% active. AID 1671202;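 also: 0% = both proteins with DMSO and 100% = one protein alone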
Active calls of the source: *; ! = a repeat was not active. Rule as the data show it: active = inhibition above about 50%; inactive = the rest.

How did COc1cc2c(cc1OC)C(C(=O)NCC1CCCO1)C1CCCCN1C2=O (centres undefined) do in these assays?
Pf apPOL block: -2.7; mHTT CaM bind: 3.0

What do the screens show for `Cc1ccc(-n2cccc2C=C2C(=O)NC(=O)NC2=O)cc1Cl`?
Pf apPOL block: 4.3; mHTT CaM bind: 80.0*

Results for O=[N+]([O-])c1c(Br)sc(Br)c1[N+](=O)[O-] ?
mHTT CaM bind: 51.8*

How did COc1ccc(N2CCN(Cc3cccc(Cl)c3Cl)CC2)cc1 do in these assays?
Pf apPOL block: 5.2; mHTT CaM bind: 56.3*

What do the screens show for `Cc1nc(C(=O)Nc2ccc3c(c2)OCCO3)c(C)n1C1CCN(C)CC1`?
Pf apPOL block: 2.8; mHTT CaM bind: 13.9

Results for O=c1c2ccccc2nc(/C=C/c2cccc([N+](=O)[O-])c2)n1-c1ccccn1 ?
Pf apPOL block: 91.0*!; mHTT CaM bind: 2.0

Results for COc1ccc2c(c1)C1(CCN(C(=O)Cc3ccc(OC)c(Cl)c3)C1)C(=O)N2 (centres undefined) ?
Pf apPOL block: -2.0; mHTT CaM bind: 17.5

Results for O=C1C=CC(=O)c2c(O)cccc21 ?
Pf apPOL block: 96.7*

How did OCC1OC(Oc2c[nH]c3ccc(Br)c(Cl)c23)C(O)C(O)C1O (centres undefined) do in these assays?
Pf apPOL block: 20.1

What do the screens show for `N/C(=N\[N+](=O)[O-])Nc1ccc(NC(=O)c2ccco2)cc1`?
Pf apPOL block: -0.9; mHTT CaM bind: inactive

Results for O=C1c2ccccc2C(=O)c2ccccc21 ?
Pf apPOL block: 3.1

Results for O=c1[nH]c(=S)[nH]c(O)c1C=C1C=CC=N1 ?
Pf apPOL block: 89.0*

What do the screens show for `CC1CN(c2ccc(C(F)(F)F)cc2[N+](=O)[O-])CC(C)N1` (centres undefined)?
Pf apPOL block: 2.1; mHTT CaM bind: -3.0

How did COc1ccc(N2CCN(Cc3ccc(Cl)c(Cl)c3)CC2)cc1 do in these assays?
Pf apPOL block: -5.0; mHTT CaM bind: 65.0*

What do the screens show for `COc1cccc(NC(=O)N2CCC3(C2)C(=O)Nc2ccc(OC)cc23)c1` (centres undefined)?
Pf apPOL block: -5.4; mHTT CaM bind: 6.5

How did CCOc1cc(C(c2c(O)c3ccccc3oc2=O)c2c(O)c3ccccc3oc2=O)ccc1O do in these assays?
Pf apPOL block: -9.7; mHTT CaM bind: 84.0*

How did COc1cc(/C=C/[N+](=O)[O-])cc(Br)c1O do in these assays?
Pf apPOL block: -1.0; mHTT CaM bind: 52.3*

What do the screens show for `CC(C)N1CCN(c2ncccc2C#N)CC1`?
Pf apPOL block: -3.1; mHTT CaM bind: -0.4

Results for CCn1cc(C(=O)Nc2cc(Cl)ccc2C)c2cccnc21 ?
Pf apPOL block: -2.9; mHTT CaM bind: 7.8

What do the screens show for `COc1cc(C=C2C(=O)NC(=O)NC2=O)ccc1OCC(=O)O`?
Pf apPOL block: -1.4; mHTT CaM bind: 4.0

How did CCSc1nc2ccccc2c(=O)n1-c1ccccc1F do in these assays?
Pf apPOL block: -2.3; mHTT CaM bind: -38.2

What do the screens show for `Cc1c(C#N)c(N)n(CC2CCCO2)c1C` (centres undefined)?
mHTT CaM bind: 22.4

What do the screens show for `CN(C)c1ccc(CN2CCN(c3ccc(F)cc3)CC2)cc1`?
Pf apPOL block: -3.9; mHTT CaM bind: 37.6

What do the screens show for `O=C(Nc1nc(CC(=O)N2CCN(Cc3ccc4c(c3)OCO4)CC2)cs1)C1CC1`?
Pf apPOL block: -9.5; mHTT CaM bind: -17.4

How did COCCN1CCC(N2CCCN(C(=O)Cc3ccccc3OC)CC2)C1=O (centres undefined) do in these assays?
Pf apPOL block: 5.1; mHTT CaM bind: 10.4

What do the screens show for `COc1cc(CNCCc2c[nH]c3ccccc23)c([N+](=O)[O-])cc1OC`?
Pf apPOL block: -1.3; mHTT CaM bind: 14.5

Results for c1ccc2c(c1)CCc1c-2[nH]c2ccccc12 ?
Pf apPOL block: -4.8; mHTT CaM bind: 62.5*

What do the screens show for `CC1=CC(=C2C(=O)NC(=O)NC2=O)C=C(C)N1CCO`?
Pf apPOL block: -3.3; mHTT CaM bind: -4.0

Results for CN(C)c1ccc(CN2CCN(c3ccccc3Cl)CC2)cc1 ?
Pf apPOL block: -7.5; mHTT CaM bind: 53.1*

Results for COc1cccc(-n2c(/C=C/c3cccc([N+](=O)[O-])c3)nc3ccccc3c2=O)c1 ?
Pf apPOL block: -1.0; mHTT CaM bind: 26.5

How did Brc1ccc(C2CC(c3cccnc3)Nc3nnnn32)cc1 (centres undefined) do in these assays?
Pf apPOL block: 1.7; mHTT CaM bind: 1.8

How did O=Cc1nc2ccccc2n1Cc1ccc(Cl)cc1Cl do in these assays?
Pf apPOL block: -5.7; mHTT CaM bind: 95.4*

Results for O=C(NCc1cccc2ccccc12)NCC1CCN(C(=O)Oc2ccccc2)CC1 ?
Pf apPOL block: -4.4; mHTT CaM bind: -3.0

How did CCN1CCN(c2ncccc2C#N)CC1 do in these assays?
Pf apPOL block: -2.3; mHTT CaM bind: -3.7

How did O=P(Nc1ccccc1I)(Oc1ccccc1)Oc1ccccc1 do in these assays?
Pf apPOL block: -2.2; mHTT CaM bind: -25.0

Results for O=S(c1ccc(Cl)cc1)c1ccc(Cl)cc1 ?
mHTT CaM bind: -8.7

What do the screens show for `O=C(c1ccc2c(c1)ncn2-c1ccc(OCc2ccccc2)cc1)N1CCC2(CC1)OCCO2`?
Pf apPOL block: -6.4; mHTT CaM bind: 52.0*

What do the screens show for `c1ccc(Oc2ccc3[nH]cc(CCN4CC4)c3c2)cc1`?
mHTT CaM bind: 71.9*

How did CN1CCC2(CC1)C(=C=N)C(=S)NC(=O)C2C#N (centres undefined) do in these assays?
mHTT CaM bind: -5.9

What do the screens show for `COc1ccc2c(c1)C1(CCN(S(=O)(=O)c3ccc(F)cc3)C1)C(=O)N2` (centres undefined)?
Pf apPOL block: -4.2; mHTT CaM bind: -0.7

How did COc1ccc(N2CCN(Cc3ccc(F)cc3)CC2)cc1 do in these assays?
Pf apPOL block: -0.2; mHTT CaM bind: 22.3

What do the screens show for `COc1ccc(OC)c(NC(=O)c2nc(C)n(C3CCN(C)CC3)c2C)c1`?
Pf apPOL block: -4.7; mHTT CaM bind: 27.2

What do the screens show for `O=c1oc2ccccc2c(O)c1C(c1ccc([N+](=O)[O-])cc1)c1c(O)c2ccccc2oc1=O`?
Pf apPOL block: -7.1; mHTT CaM bind: 71.0*

How did COc1cccc(NC(=O)c2nc(C)n(C3CCN(C)CC3)c2C)c1 do in these assays?
Pf apPOL block: -5.3; mHTT CaM bind: 19.5

How did CCN(CC)c1ccc(CC2C(=O)N(C)C(=O)N(C)C2=O)cc1 do in these assays?
Pf apPOL block: -1.4; mHTT CaM bind: 56.7*

What do the screens show for `CC(=O)N1N=C2C3CCN(CC3)C2C1c1ccc(Cl)c(Cl)c1` (centres undefined)?
Pf apPOL block: -9.4; mHTT CaM bind: 6.5

How did COc1ccc(-c2coc3cc(OC(=O)N(C)C)cc(OC)c3c2=O)cc1OC do in these assays?
Pf apPOL block: -5.2; mHTT CaM bind: 10.9

Results for CN1CC(CO)CC2c3cccc4[nH]cc(c34)CC21 (centres undefined) ?
Pf apPOL block: -4.8

What do the screens show for `CC12CCC3C(CC=C4CC(O)CCC43C)C1CC(=Cc1ccc(OC(F)F)cc1)C2=O` (centres undefined)?
Pf apPOL block: -2.4; mHTT CaM bind: 3.4

How did O=[N+]([O-])c1c(Br)c([N+](=O)[O-])c2n[nH]nc2c1Br do in these assays?
Pf apPOL block: -4.2; mHTT CaM bind: 88.0*

How did Cc1cccc(/C=C/c2nc3ccccc3c(=O)n2-c2cccc(O)c2)c1 do in these assays?
Pf apPOL block: -12.3; mHTT CaM bind: 24.7

What do the screens show for `CN1CCCN(Cc2c[nH]c3ccccc23)CC1`?
Pf apPOL block: -4.0; mHTT CaM bind: -3.8
